Assay results: PubChem BioAssay (NCATS)
Inconclusive results are not listed. The source made the active and inactive calls. Unless noted, calls follow the shape of the dose curve; as a rule, active = well fitted curve in the direction sought with a large enough effect; inconclusive = small, poorly fitted or top-dose-only effect, or another doubt; inactive = no such curve, though single readings can be large; an effect the other way counts as inactive or inconclusive.

Assays:
[1] = AP1 Signaling Pathway (AID 357; active = well fitted curve in either direction with a large enough effect, not every such curve was filed as active;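 also: ME-180 reporter cells stimulated with EGF at its EC50 level; % is scaled to controls: 0 for no effect and ±100 for the full control effect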); details: ME-180 AP-1-bla reporter, EGF-induced, beta-lactamase ratio, 5 h; at 17.2 µM (top of the series) unless noted
Procedure, shortened: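 Modulation of EGF-driven AP-1 transcription was assessed with a beta-lactamase reporter in ME-180 cells. Compound and EC50 EGF were co-incubated 5 hours at 37 °C before 2.5-hour CCF4 loading at room temperature and dual-emission reading.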

[2] = NFAT Signaling Pathway (AID 444; active = well fitted curve in either direction with a large enough effect, not every such curve was filed as active;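 also: carbachol stimulus at about its EC50 of 1 µM final; % is scaled to controls: 0 for no effect and ±100 for the full control effect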); details: Jurkat NFAT-bla M1, carbachol, beta-lactamase ratio, 5 h; at 17.2 µM (top of the series) unless noted
Procedure, shortened: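 Jurkat cells with NFAT-driven β-lactamase reporter and co-expressed M1 receptor, stimulated with carbachol (final 1 uM, ~EC50), compound titration, 5 h at 37 °C. CCF4 loaded 1 h at RT; 460/530 nm ratio gave %activity and AC50.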

[3] = Stat Signaling Pathway (AID 446; active = well fitted curve in either direction with a large enough effect, not every such curve was filed as active;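 also: ME-180 cervical cancer cells given 40 pM IL-6 alongside compound; SIE-controlled beta-lactamase reporter measured as 460/530 nm FRET emission ratio; % is scaled to controls: 0 for no effect and ±100 for the full control effect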)
Procedure, shortened: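 Reporter line: ME-180 cervical carcinoma, SIE-beta-lactamase. Treatment: compound with 40 pM IL-6, 5 hrs, 37 C, in low-serum OPTI-MEM with 10 mM HEPES pH 7.3. Detection: 460/530 nm fluorescence.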

[4] = molecular target: Glucocorticoid receptor (Homo sapiens) (UniProt P04150); assay: GR-GFP Redistribution (AID 450;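 active = compounds whose dose series gives a full or clear partial fitted curve of increased nuclear translocation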; also: potency is read from the fitted curve at half-maximal effect); details: U2OS GR-GFP nuclear translocation, laser cytometry, 2 h
Sequence of Glucocorticoid receptor (Homo sapiens) (P04150 whole entry, looked up, the tested form may be a part): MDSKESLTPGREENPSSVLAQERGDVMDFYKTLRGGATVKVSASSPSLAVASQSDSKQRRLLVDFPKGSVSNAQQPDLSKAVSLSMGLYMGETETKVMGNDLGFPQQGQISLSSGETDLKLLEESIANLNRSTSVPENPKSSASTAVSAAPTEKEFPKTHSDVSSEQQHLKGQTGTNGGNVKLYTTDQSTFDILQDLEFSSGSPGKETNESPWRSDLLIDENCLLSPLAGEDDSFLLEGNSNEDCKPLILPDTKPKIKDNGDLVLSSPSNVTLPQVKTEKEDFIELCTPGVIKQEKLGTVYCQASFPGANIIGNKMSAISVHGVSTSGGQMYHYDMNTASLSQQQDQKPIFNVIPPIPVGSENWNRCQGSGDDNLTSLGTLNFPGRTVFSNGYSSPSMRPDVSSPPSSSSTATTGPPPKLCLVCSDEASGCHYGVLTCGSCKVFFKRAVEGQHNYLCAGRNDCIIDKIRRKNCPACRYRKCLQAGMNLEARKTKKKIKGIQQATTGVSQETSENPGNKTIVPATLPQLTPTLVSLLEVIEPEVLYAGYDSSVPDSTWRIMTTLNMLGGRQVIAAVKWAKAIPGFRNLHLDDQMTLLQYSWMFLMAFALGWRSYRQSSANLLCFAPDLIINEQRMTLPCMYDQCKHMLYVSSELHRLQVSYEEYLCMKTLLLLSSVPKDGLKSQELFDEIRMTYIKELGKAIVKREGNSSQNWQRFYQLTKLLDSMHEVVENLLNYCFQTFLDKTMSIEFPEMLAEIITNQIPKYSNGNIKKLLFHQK

[5] = molecular target: Glucocorticoid receptor (Homo sapiens) (UniProt P04150); assay: GR-EFC Redistribution (AID 451; calls by dose curve; also: potency is read from the fitted curve at half-maximal effect); details: CHO-K1 GR-EFC translocation, beta-gal luminescence, 2 h
Procedure, shortened: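 CHO-K1 cells expressing nuclear EA and GR-ED fragments of b-gal; compounds titrated up to 46 uM final, 2 h at 37 C. GR nuclear translocation read as complemented b-gal luminescence after 1 h RT detection.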

[6] = molecular target: Mitogen-activated protein kinase 10 (Mus musculus) (UniProt Q61831); assay: JNK3 AlphaScreen Assay (AID 530; active = well fitted curve in either direction with a large enough effect, not every such curve was filed as active;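 also: kinase came from lysate of stimulated human HepG2 cells; signal reports phosphorylation of biotinylated GST-cJun 1-79 at Ser73 with 10 µM ATP; % is scaled to controls: 0 for no effect and ±100 for the full control effect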)
Procedure, shortened: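 qHTS format: compounds tested as titrations against IL-1beta/TNF-alpha-activated HepG2 lysate JNK3 with biotin-GST-cJun substrate and 10 uM ATP at room temperature. Loss of anti-phospho-cJun AlphaScreen signal indicates inhibition.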

[7] = molecular target: 3',5'-cyclic-AMP phosphodiesterase 4B (Homo sapiens) (UniProt Q07343); assay: qHTS Assay for Inhibitors of PDE-IV (AID 607; active = well fitted activation curve with a large enough effect in the main read-out, with a control signal flat, not every such curve was filed as active; also: % of control where 0% means no effect)
Sequence of 3',5'-cyclic-AMP phosphodiesterase 4B (Homo sapiens) (Q07343 whole entry, looked up): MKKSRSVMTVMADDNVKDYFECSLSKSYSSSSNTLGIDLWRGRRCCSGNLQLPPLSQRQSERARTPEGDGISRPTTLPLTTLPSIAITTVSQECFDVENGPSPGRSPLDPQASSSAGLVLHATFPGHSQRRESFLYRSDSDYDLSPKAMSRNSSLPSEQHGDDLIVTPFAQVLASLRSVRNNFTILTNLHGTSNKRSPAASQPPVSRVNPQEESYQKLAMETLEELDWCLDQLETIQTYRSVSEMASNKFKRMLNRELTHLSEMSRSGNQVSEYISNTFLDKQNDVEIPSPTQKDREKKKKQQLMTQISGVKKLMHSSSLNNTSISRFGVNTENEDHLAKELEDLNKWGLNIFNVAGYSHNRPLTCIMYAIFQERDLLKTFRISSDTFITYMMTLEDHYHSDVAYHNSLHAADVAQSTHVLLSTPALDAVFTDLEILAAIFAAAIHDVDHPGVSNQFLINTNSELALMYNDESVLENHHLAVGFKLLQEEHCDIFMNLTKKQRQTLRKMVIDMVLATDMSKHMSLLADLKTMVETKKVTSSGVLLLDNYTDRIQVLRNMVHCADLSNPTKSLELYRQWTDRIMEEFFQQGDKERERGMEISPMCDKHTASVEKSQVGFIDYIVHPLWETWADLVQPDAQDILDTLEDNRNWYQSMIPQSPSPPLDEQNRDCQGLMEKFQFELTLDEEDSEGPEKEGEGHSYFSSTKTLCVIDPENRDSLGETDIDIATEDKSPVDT
Procedure, shortened: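 Cell-based read-out of cAMP via a modified cyclic nucleotide-gated channel and membrane potential dye (535/590 nm) in HEK293 cells expressing PDE4 endogenously. Compounds tested up to 22.9 uM final; 100 uM RO 20-1724 reference.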

[8] = molecular target: ATP-dependent 6-phosphofructokinase (Trypanosoma brucei brucei) (UniProt O15648); assay: qHTS Assay to Find Inhibitors of T. brucei phosphofructokinase: hit validation (AID 492961); also: % is scaled to controls: 0 for no effect and ±100 for the full control effect
Sequence of ATP-dependent 6-phosphofructokinase (Trypanosoma brucei brucei) (O15648 whole entry, looked up): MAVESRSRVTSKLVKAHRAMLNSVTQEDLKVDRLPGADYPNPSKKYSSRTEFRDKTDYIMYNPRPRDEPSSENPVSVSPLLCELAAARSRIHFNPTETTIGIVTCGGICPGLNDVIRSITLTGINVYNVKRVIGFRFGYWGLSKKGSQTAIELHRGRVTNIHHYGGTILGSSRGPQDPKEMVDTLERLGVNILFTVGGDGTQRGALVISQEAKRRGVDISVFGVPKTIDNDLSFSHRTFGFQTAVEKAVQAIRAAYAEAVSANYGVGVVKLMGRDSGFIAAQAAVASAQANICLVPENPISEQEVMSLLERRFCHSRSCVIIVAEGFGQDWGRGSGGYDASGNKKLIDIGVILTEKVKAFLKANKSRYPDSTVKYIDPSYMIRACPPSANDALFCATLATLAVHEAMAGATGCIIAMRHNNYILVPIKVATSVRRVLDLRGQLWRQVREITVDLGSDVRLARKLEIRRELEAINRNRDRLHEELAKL
Procedure, shortened: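 Luminescence from ADP-Glo reports ADP generated as T. brucei PFK (1.25 nM) phosphorylates 0.5 mM fructose-6-phosphate using 0.1 mM ATP. Reactions ran 45 min at room temperature, pH 8.0.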

[9] = molecular target: Ubiquitin carboxyl-terminal hydrolase 1 (Homo sapiens) (UniProt O94782); assay: Inhibitors of USP1/UAF1: Pilot qHTS (AID 504865);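 also: rhodamine fluorescence freed from ubiquitin-rhodamine substrate followed over time; top concentration of the series differs between compounds; % is scaled to controls: 0 for no effect and ±100 for the full control effect; nearly all actives have a fitted effect of over 35% in size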
Sequence of Ubiquitin carboxyl-terminal hydrolase 1 (Homo sapiens) (O94782 whole entry, looked up): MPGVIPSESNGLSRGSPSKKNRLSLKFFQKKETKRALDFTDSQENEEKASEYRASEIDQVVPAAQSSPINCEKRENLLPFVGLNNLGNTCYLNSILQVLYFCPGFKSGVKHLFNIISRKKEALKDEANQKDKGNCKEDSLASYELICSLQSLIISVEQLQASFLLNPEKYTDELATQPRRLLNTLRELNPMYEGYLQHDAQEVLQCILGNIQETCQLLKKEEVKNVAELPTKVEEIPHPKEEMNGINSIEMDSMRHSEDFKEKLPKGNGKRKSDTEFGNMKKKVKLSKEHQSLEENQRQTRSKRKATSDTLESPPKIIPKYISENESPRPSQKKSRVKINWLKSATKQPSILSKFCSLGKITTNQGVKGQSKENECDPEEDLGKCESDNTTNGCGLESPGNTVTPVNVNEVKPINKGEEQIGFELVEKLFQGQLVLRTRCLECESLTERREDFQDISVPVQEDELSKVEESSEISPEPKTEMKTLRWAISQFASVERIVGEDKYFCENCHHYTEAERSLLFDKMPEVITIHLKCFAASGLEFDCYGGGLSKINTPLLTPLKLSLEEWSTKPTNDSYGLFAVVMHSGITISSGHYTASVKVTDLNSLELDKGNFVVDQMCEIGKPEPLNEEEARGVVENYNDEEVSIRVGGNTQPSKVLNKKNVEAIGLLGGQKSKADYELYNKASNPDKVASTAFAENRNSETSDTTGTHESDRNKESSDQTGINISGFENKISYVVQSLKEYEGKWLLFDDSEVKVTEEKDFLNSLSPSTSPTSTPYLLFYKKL
Procedure, shortened: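 Kinetic fluorescence assay: 1nM USP1/UAF1, 15 min compound preincubation, then 150nM Ub-Rho; 480/540 nm.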

[10] = molecular target: Luciferin 4-monooxygenase (Photinus pyralis) (UniProt P08659); assay: Biochemical firefly luciferase enzyme assay for NPC (AID 624030);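 also: purified P. pyralis luciferase at 10 nM with luciferin and ATP substrate; 0% = DMSO and -100% = full luciferase inhibition by PTC124 control; nearly all actives have a fitted effect of over 70% in size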
Sequence of Luciferin 4-monooxygenase (Photinus pyralis) (P08659 whole entry, looked up): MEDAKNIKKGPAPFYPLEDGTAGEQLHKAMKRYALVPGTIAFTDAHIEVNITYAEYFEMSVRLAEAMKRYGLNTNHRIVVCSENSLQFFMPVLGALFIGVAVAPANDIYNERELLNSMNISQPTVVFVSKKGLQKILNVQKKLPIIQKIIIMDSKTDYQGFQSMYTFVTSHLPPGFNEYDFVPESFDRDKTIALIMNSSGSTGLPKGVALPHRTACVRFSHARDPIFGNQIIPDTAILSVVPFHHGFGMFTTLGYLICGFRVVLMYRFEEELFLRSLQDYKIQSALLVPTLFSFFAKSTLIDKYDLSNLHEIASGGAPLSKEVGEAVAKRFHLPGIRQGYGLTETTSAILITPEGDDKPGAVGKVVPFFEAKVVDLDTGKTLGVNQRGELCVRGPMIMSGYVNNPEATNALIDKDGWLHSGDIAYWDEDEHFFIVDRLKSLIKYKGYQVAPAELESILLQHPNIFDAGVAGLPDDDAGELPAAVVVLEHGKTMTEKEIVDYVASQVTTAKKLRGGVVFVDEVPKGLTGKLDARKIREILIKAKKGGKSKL
Procedure, shortened: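 Purified P. pyralis luciferase at 10 nM in 50 mM Tris Acetate (final), luminescence read within 5 minutes of enzyme addition to compounds. Activity normalised to PTC124 versus DMSO; concentration-response curves classed by r2, magnitude and activity.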

[11] = S16 Schwann cell viability assay (CellTiter-Glo assay) (AID 624031);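 also: native untransfected S16 rat Schwann cells; cellular ATP luminescence as a viability measure; plate controls were DMSO-treated cells for no effect and cell-free wells for full effect; nearly all actives have a fitted effect of over 70% in size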
Procedure, shortened: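 Concentration-effect curves come from CellTiter-Glo luminescence of S16 rat Schwann cells after 24 h compound exposure. Each reading was normalized to DMSO wells (0%) and wells without cells, and curves were ranked by r2 and response magnitude.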

[12] = S16 Schwann cell PMP22 intronic element firefly luciferase assay (AID 624032);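 also: plate controls were DMSO for no effect and PTC124 positive control mean for full effect; nearly all actives have a fitted effect of over 30% in size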
Procedure, shortened: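 Rat S16 Schwann cells stably carrying firefly luciferase driven by a PMP22 intronic element, in 10% FBS, treated 24 h at 37 C. ONE-Glo luminescence normalized to PTC124 control and DMSO (0%); curves classed by r2, magnitude and activity.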

[13] = S16 Schwann cell PMP22 intronic element beta-lactamase assay (AID 624044; calls by dose curve;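 also: 0% = DMSO and -100% = potassium clavulanate positive control; nearly all actives have a fitted effect of over 15% in size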); details: S16 rat Schwann cells, PMP22 element beta-lactamase FRET, 24 h; ratio activity, negative = inhibition: at 38.3 µM (top of the series)
Procedure, shortened: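 Rat S16 Schwann cells with beta-Lac driven by a PMP22 intronic element, compound-treated 24 h at 37 °C. LiveBLAzer FRET B/G read: 460 nm normalized to potassium clavulanate vs DMSO; 535 nm FRET as viability; concentration-effect curves classified.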

[14] = qHTS profiling for inhibitors of Plasmodium falciparum proliferation (AID 504749); also: nearly all actives have a fitted effect of over 60% in size; also: potency is read from the fitted curve at half-maximal effect;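 as to activity, negative = inhibition: 0% = DMSO vehicle and full inhibition = artemisinin control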; details: P. falciparum in erythrocytes, SYBR Green DNA, 72 h, at 12.8 µM (top of the series)
Procedure, shortened: (§1)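 Readout was DNA-dye fluorescence from lysed cultures, ex 485/em 535 nm. Parasitized red cells had grown 72 h with compound; data scaled between 0.29 uM artemisinin and DMSO wells and corrected using vehicle-only plates.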

3D7 = assay: as above; details: P. falciparum in erythrocytes, SYBR Green DNA, 72 h; series mostly up to 28.7 µM
Procedure, shortened: as §1

AA1029 = assay: as above; details: P. falciparum in erythrocytes, SYBR Green DNA, 72 h; series mostly up to 28.7 µM
Procedure, shortened: as §1

AS120 = assay: as above; details: P. falciparum in erythrocytes, SYBR Green DNA, 72 h; series mostly up to 28.7 µM
Procedure, shortened: as §1

ATS189 = assay: as above; details: P. falciparum in erythrocytes, SYBR Green DNA, 72 h; series mostly up to 28.7 µM
Procedure, shortened: as §1

C2A = assay: as above; details: P. falciparum in erythrocytes, SYBR Green DNA, 72 h; series mostly up to 28.7 µM
Procedure, shortened: as §1

CP185 = assay: as above; details: P. falciparum in erythrocytes, SYBR Green DNA, 72 h; series mostly up to 28.7 µM
Procedure, shortened: as §1

CP191 = assay: as above; details: P. falciparum in erythrocytes, SYBR Green DNA, 72 h; series mostly up to 28.7 µM
Procedure, shortened: as §1

CP194 = assay: as above; details: P. falciparum in erythrocytes, SYBR Green DNA, 72 h; series mostly up to 28.7 µM
Procedure, shortened: as §1

CP201 = assay: as above; details: P. falciparum in erythrocytes, SYBR Green DNA, 72 h; series mostly up to 28.7 µM
Procedure, shortened: as §1

CP203 = assay: as above; details: P. falciparum in erythrocytes, SYBR Green DNA, 72 h; series mostly up to 28.7 µM
Procedure, shortened: as §1

CP211 = assay: as above; details: P. falciparum in erythrocytes, SYBR Green DNA, 72 h; series mostly up to 28.7 µM
Procedure, shortened: as §1

CP215 = assay: as above; details: P. falciparum in erythrocytes, SYBR Green DNA, 72 h; series mostly up to 28.7 µM
Procedure, shortened: as §1

CP217 = assay: as above; details: P. falciparum in erythrocytes, SYBR Green DNA, 72 h; series mostly up to 28.7 µM
Procedure, shortened: as §1

CP238 = assay: as above; details: P. falciparum in erythrocytes, SYBR Green DNA, 72 h; series mostly up to 28.7 µM
Procedure, shortened: as §1

CP247 = assay: as above; details: P. falciparum in erythrocytes, SYBR Green DNA, 72 h; series mostly up to 28.7 µM
Procedure, shortened: as §1

CP250 = assay: as above; details: P. falciparum in erythrocytes, SYBR Green DNA, 72 h; series mostly up to 28.7 µM
Procedure, shortened: as §1

CP252 = assay: as above; details: P. falciparum in erythrocytes, SYBR Green DNA, 72 h; series mostly up to 28.7 µM
Procedure, shortened: as §1

CP256 = assay: as above; details: P. falciparum in erythrocytes, SYBR Green DNA, 72 h; series mostly up to 28.7 µM
Procedure, shortened: as §1

CP262 = assay: as above; details: P. falciparum in erythrocytes, SYBR Green DNA, 72 h; series mostly up to 28.7 µM
Procedure, shortened: as §1

CP265 = assay: as above; details: P. falciparum in erythrocytes, SYBR Green DNA, 72 h; series mostly up to 28.7 µM
Procedure, shortened: as §1

CP266 = assay: as above; details: P. falciparum in erythrocytes, SYBR Green DNA, 72 h; series mostly up to 28.7 µM
Procedure, shortened: as §1

CP268 = assay: as above; details: P. falciparum in erythrocytes, SYBR Green DNA, 72 h; series mostly up to 28.7 µM
Procedure, shortened: as §1

CP269 = assay: as above; details: P. falciparum in erythrocytes, SYBR Green DNA, 72 h; series mostly up to 28.7 µM
Procedure, shortened: as §1

CP297 = assay: as above; details: P. falciparum in erythrocytes, SYBR Green DNA, 72 h; series mostly up to 28.7 µM
Procedure, shortened: as §1

CP305 = assay: as above; details: P. falciparum in erythrocytes, SYBR Green DNA, 72 h; series mostly up to 28.7 µM
Procedure, shortened: as §1

CP315 = assay: as above; details: P. falciparum in erythrocytes, SYBR Green DNA, 72 h; series mostly up to 28.7 µM
Procedure, shortened: as §1

CP325 = assay: as above; details: P. falciparum in erythrocytes, SYBR Green DNA, 72 h; series mostly up to 28.7 µM
Procedure, shortened: as §1

CP329 = assay: as above; details: P. falciparum in erythrocytes, SYBR Green DNA, 72 h; series mostly up to 28.7 µM
Procedure, shortened: as §1

DIV17 = assay: as above; details: P. falciparum in erythrocytes, SYBR Green DNA, 72 h; series mostly up to 28.7 µM
Procedure, shortened: as §1

DIV30 = assay: as above; details: P. falciparum in erythrocytes, SYBR Green DNA, 72 h; series mostly up to 28.7 µM
Procedure, shortened: as §1

Dd2 = assay: as above; details: P. falciparum in erythrocytes, SYBR Green DNA, 72 h; series mostly up to 28.7 µM
Procedure, shortened: as §1

ECU = assay: as above; details: P. falciparum in erythrocytes, SYBR Green DNA, 72 h; series mostly up to 28.7 µM
Procedure, shortened: as §1

FAB9 = assay: as above; details: P. falciparum in erythrocytes, SYBR Green DNA, 72 h; series mostly up to 28.7 µM
Procedure, shortened: as §1

JCK = assay: as above; details: P. falciparum in erythrocytes, SYBR Green DNA, 72 h; series mostly up to 28.7 µM
Procedure, shortened: as §1

N140 = assay: as above; details: P. falciparum in erythrocytes, SYBR Green DNA, 72 h; series mostly up to 28.7 µM
Procedure, shortened: as §1

P94_40 = assay: as above; details: P. falciparum in erythrocytes, SYBR Green DNA, 72 h; series mostly up to 28.7 µM
Procedure, shortened: as §1

PC15 = assay: as above; details: P. falciparum in erythrocytes, SYBR Green DNA, 72 h; series mostly up to 28.7 µM
Procedure, shortened: as §1

PC26 = assay: as above; details: P. falciparum in erythrocytes, SYBR Green DNA, 72 h; series mostly up to 28.7 µM
Procedure, shortened: as §1

PC49 = assay: as above; details: P. falciparum in erythrocytes, SYBR Green DNA, 72 h; series mostly up to 28.7 µM
Procedure, shortened: as §1

SC27B = assay: as above; details: P. falciparum in erythrocytes, SYBR Green DNA, 72 h; series mostly up to 28.7 µM
Procedure, shortened: as §1

TAB113 = assay: as above; details: P. falciparum in erythrocytes, SYBR Green DNA, 72 h; series mostly up to 28.7 µM
Procedure, shortened: as §1

CN(C)[C@H]1C(=O)C(C(N)=O)=C(O)[C@]2(O)C(=O)C3=C(O)c4c(O)cccc4[C@@](C)(O)[C@H]3C[C@@H]12
active: Potency (Dd2) 1.78 µM
inactive: activity change, negative = inhibition [1] 11.4% | activity change, negative = inhibition [2] -2.46% | outcome [3] | Potency [4] > 20.6 µM | Potency [5] > 20.6 µM | outcome [6] | outcome [7] | outcome [8] | Potency [9] | Potency [10] | Potency [11] | Potency [12] | Potency [13] | activity, negative = inhibition ([14]; parasite line A) -27.8% | activity, negative = inhibition ([14]; parasite line B) -27.1% | Potency (3D7) | Potency (AA1029) | Potency (AS120) | Potency (ATS189) | Potency (C2A) | Potency (CP185) | Potency (CP191) | Potency (CP194) | Potency (CP201) | Potency (CP203) | Potency (CP211) | Potency (CP215) | Potency (CP217) | Potency (CP238) | Potency (CP247) | Potency (CP250) | Potency (CP252) | Potency (CP256) | Potency (CP262) | Potency (CP265) | Potency (CP266) | Potency (CP268) | Potency (CP269) | Potency (CP297) | Potency (CP305) | Potency (CP315) | Potency (CP325) | Potency (CP329) | Potency (DIV17) | Potency (DIV30) | Potency (ECU) | Potency (FAB9) | Potency (JCK) | Potency (N140) | Potency (P94_40) | Potency (PC15) | Potency (PC26) | Potency (PC49) | Potency (SC27B) | Potency (TAB113)
